The values below come from PubChem BioAssay AID504326 (The Scripps Research Institute Molecular Screening Center, 2011).

The campaign covered roughly 340,000 compounds. About 990 (0.29%) were called active. Only a selection was taken, and actives are over-represented in it overall. Values without a mark were called inactive. Cut-off read from the data, not from the text of the source: active = activation above about 18%; inactive = the rest.

This experiment deals with Mu-type opioid receptor (Homo sapiens) + Delta-type opioid receptor (Homo sapiens) (UniProt P35372+P41143). Put plainly: agonists of OPRM1-OPRD1 heterodimerization, primary screen, cell-based, luminescence (AID 504326).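 Note: 0% = vehicle-treated cells and 100% = reference agonist.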 The settings on record: cells, at 9.3 µM, stronger effect = higher value.
Sequence of Mu-type opioid receptor (Homo sapiens) + Delta-type opioid receptor (Homo sapiens) (P35372 whole entry, looked up): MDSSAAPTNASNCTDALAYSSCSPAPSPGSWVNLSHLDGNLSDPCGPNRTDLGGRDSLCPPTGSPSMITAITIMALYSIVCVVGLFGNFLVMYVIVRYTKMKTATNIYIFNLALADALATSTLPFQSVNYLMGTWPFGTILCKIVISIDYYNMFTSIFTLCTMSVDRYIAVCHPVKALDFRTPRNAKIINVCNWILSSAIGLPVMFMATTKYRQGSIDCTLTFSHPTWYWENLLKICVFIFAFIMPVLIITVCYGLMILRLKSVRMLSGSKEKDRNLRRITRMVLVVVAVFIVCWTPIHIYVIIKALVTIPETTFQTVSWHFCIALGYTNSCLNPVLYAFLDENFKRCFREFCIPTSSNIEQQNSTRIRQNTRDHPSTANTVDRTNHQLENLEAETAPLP
Sequence of Mu-type opioid receptor (Homo sapiens) + Delta-type opioid receptor (Homo sapiens) (P41143 whole entry, looked up): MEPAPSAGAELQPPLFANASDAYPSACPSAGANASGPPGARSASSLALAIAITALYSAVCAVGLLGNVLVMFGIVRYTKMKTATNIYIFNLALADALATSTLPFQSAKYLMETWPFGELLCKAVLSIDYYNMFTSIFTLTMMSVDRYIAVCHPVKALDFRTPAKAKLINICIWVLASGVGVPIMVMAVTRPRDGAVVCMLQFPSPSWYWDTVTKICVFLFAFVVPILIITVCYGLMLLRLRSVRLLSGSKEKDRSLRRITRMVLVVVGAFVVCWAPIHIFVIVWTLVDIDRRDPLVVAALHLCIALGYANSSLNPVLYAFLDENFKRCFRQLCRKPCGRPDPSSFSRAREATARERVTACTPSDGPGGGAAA
Take `COc1ccc(C2Nc3ccccc3C(=O)N2c2ccc(F)cc2)cc1Cn1nnc2ccccc21` (configuration not stated): the activation is 29.4% (active).

Consider `CCN(CC(=O)Nc1ccc(S(=O)(=O)N2CCCC2)cc1)CC(=O)Nc1cccc(OC)c1`, for which the activation was -3.32%.

Regarding `Cn1cccc1/C=N/NC(=O)c1ccc(OC(F)(F)C(F)F)cc1`, the activation is -1.62%.

With `CCNC(=O)CN(c1ccc(C)cc1)S(=O)(=O)c1ccc(SC)cc1`, the activation was -4.37%.

Consider `O=C(NCCc1ccccc1)c1c[nH]c2ccc(F)cc2c1=O`, for which the activation was -1.1%.

With `COc1ccc(NC(=O)CN2C(=O)COc3ccc(S(=O)(=O)N4CCOCC4)cc32)c(OC)c1`, the activation was -1.21%.

Consider `CSc1sc(C)cc1C1C(C#N)=C(N)N(c2cccnc2)C2=C1C(=O)CCC2` (configuration not stated), for which the activation is -1.23%.

Regarding `CCNC(=S)N1CCN(c2ncccn2)CC1`, the activation is -2.13%.

As to `Nc1c(Cl)cc(S(N)(=O)=O)cc1S(N)(=O)=O`, the activation is -5.23%.

In the case of `CN(CC(=O)NCCc1ccccc1)S(=O)(=O)c1cnc[nH]1`, the activation was -1.45%.

With `NS(=O)(=O)c1ccc(CCNc2nc(C(F)(F)F)nc3ccccc23)cc1`, the activation was -1.85%.

For `CC1CCCCC12NC(=O)N(CC(=O)OCC(=O)NCc1ccc(F)cc1)C2=O` (configuration not stated), the activation is -0.67%.

As to `CN(CC(=O)NCc1cccnc1)S(=O)(=O)c1cc(Cl)ccc1Cl`, the activation was -3.02%.

For `Clc1ccc(-c2cc(-c3ccccn3)on2)c(Cl)c1`, the activation is -0.72%.

Regarding `COc1cc2c(cc1OC)CC1(CCCCC1)N=C2`, the activation is -3.02%.

On to `C[C@H]1CC[C@]2(O[C@@H](CCO)C[C@@H](O)[C@@H]2O)O1`, for which the activation was 3.63%.

Take `c1ccc(-c2ccccc2OCCN2CCCCC2)cc1`: the activation is -3.6%.

As to `CCC(C(=O)OCC(=O)Nc1c(Cl)cc(Cl)cc1Cl)c1ccccc1` (configuration not stated), the activation was 6.24%.

Take `O=C(COc1ccc2ccc(=O)oc2c1)NCC(O)c1ccccc1` (configuration not stated): the activation is -1.9%.

Take `CC1=NNC(=O)C1CCC(=O)N/N=C\c1ccc(Cl)c(Cl)c1` (configuration not stated): the activation was -0.87%.

`CCOC(=O)N1CCN(c2c(NCCN3CCN(c4ccccc4F)CC3)c(=O)c2=O)CC1`: the activation was -1.83%.

Consider `CC(C)NS(=O)(=O)c1ccc(NC(=O)C2CCCCC2)cc1`, for which the activation was -1.18%.

Take `CCOC(=O)CC(NC(=O)C1c2ccccc2Oc2ccccc21)c1ccc(C)cc1` (configuration not stated): the activation was -2.87%.

Turning to `CCC(C(=O)OCC(=O)Nc1ccccc1-c1ccccc1)c1ccccc1` (configuration not stated), the activation was 12.4%.

For the molecule `CCN1C(=NCCc2cccnc2)N[C@@H](c2ccccc2)C(C(=O)OC)=C1C`, the activation is 0.22%.

In the case of `CCc1ccc(C(CNc2nc(C(F)(F)F)nc3ccccc23)N(C)C)cc1` (configuration not stated), the activation was 81.6% (active).

Take `COc1ccc(-n2nnnc2CNC(=O)c2ccc3ccccc3c2)cc1`: the activation is -0.36%.

For `COc1ccc(CSc2nnnn2-c2ccc(C(=O)O)cc2)cc1`, the activation is -1.43%.

`O=C(CC(NC(=O)c1ccccc1)c1ccccc1)Nc1ccc(F)c(F)c1` (configuration not stated): the activation is 1.24%.

`CS(=O)(=O)N(C(=O)NC(=O)NC1CCS(=O)(=O)C1)C1CCCCC1` (configuration not stated): the activation is 1.27%.

As to `Cc1ccc(Nc2ccccc2N)cc1`, the activation was 21.4% (active).

On to `CCNS(=O)(=O)c1ccc(NC(=O)Nc2cccc(OC)c2)cc1`, for which the activation is 62.3% (active).

On to `CC(OC(=O)c1ccc([N+](=O)[O-])cc1)C(=O)NCC1CCCCC1` (configuration not stated), for which the activation is 0.26%.

For the molecule `COc1ccc(NC(=O)CCCN2C(=O)C(c3ccccc3)Oc3cccnc32)cc1` (configuration not stated), the activation is 2.07%.

Take `Cc1ccc(S(=O)(=O)N(CC(=O)Nc2cccnc2)c2ccc(Br)cc2)cc1`: the activation is 24.9% (active).

With `O=[N+]([O-])c1ccc(N2CCSCC2)cc1O`, the activation is 0.34%.

For the molecule `CC(OC(=O)/C=C/c1ccccc1)C(=O)Nc1ccc(C(N)=O)cc1` (configuration not stated), the activation was 34.1% (active).

`N#C/C(=C(/O)COc1cccc2ccccc12)c1nc2ccccc2[nH]1`: the activation was 20.5% (active).

Regarding `Cc1ccc(OCC(=O)Nc2ccc(N3CCN(C(=O)c4ccco4)CC3)cc2)c(C)c1`, the activation is 2.18%.

Consider `CC(C)Cc1nnc(NC(=O)CN2C(=O)NC3(CCCCC3)C2=O)s1`, for which the activation is -1.6%.

Regarding `O=C(C1CC1)N1N=C2CCCCC2C1(O)C(F)(F)F` (configuration not stated), the activation was -1.35%.

`COc1cc(/C=N/NC(=O)Nc2ccccc2)ccc1OCCOc1ccccc1C`: the activation is 28% (active).

For `CN(Cc1ccc(F)cc1)C(=O)CN1C(=O)c2ccccc2S1(=O)=O`, the activation is -2.95%.

For `CCN(CC)C(=O)CC1(c2ccccc2OC)CCOC(C(C)C)C1` (configuration not stated), the activation was -2.63%.

Consider `N#C/C(=C(/O)COC(=O)COc1ccc(Cl)cc1)c1nc2ccccc2[nH]1`, for which the activation is 24.4% (active).

As to `Cc1cccc(N2CCN(C(=O)c3ccccc3NC(=O)C3CCCCC3C(=O)O)CC2)c1` (configuration not stated), the activation is -1.68%.

`Clc1ccc(COn2c(-c3ccc(Cl)cc3Cl)nc3ncccc32)cc1`: the activation is 55.9% (active).

As for `N#C/C(=C(/O)Cc1cccc2ccccc12)c1nc2ccccc2s1`, the activation is -0.06%.

In the case of `CC(=O)CSc1nc(CCc2ccccc2)c(C#N)c(=O)[nH]1`, the activation is -2.33%.

As to `C#CC(CCN1CCCCC1)(OC)c1ccccc1` (configuration not stated), the activation is -1.1%.

For the molecule `CCOC(=O)C1=C(C)c2ccccc2OC1(C)C(=O)OCC` (configuration not stated), the activation was -0.33%.

Regarding `Cc1cccc(Oc2c([N+](=O)[O-])c(=O)n(C)c3ccccc23)c1`, the activation was 1.78%.

As for `CC(Sc1nnc(CNC(=O)c2ccccc2F)n1C)C(=O)Nc1nccs1` (configuration not stated), the activation was -0.21%.

As for `COc1ccc(/C=C2/S/C(=N/N=C3\CC4CCC3(C)C4(C)C)NC2=O)cc1` (configuration not stated), the activation is 0.11%.

For the molecule `Cc1ccc(N2C(=O)N3[C@@H]4c5ccccc5OC[C@@H]4[C@@H](c4ccccc4)[C@@]3(C)C2=O)cc1`, the activation is -1.07%.

Turning to `COc1cccc(/C=N/Nc2cc(C)nc(-c3ccccc3O)n2)c1O`, the activation was 35.6% (active).

`O=C1c2cccc3c([N+](=O)[O-])ccc(c23)C(=O)N1CC1CCCO1` (configuration not stated): the activation was 2.93%.

`O=C(NC1=CC(=O)c2ccccc2C1=O)c1ccccc1`: the activation was 20% (active).

For the molecule `CCSC1=C(C#N)C(=O)n2c1cc1c2CCCC1`, the activation is -1.61%.

Turning to `CNC(=O)NC(=O)C(C)N1CCN(C/C=C/c2ccccc2)CC1` (configuration not stated), the activation is 0.24%.

Regarding `COc1ccc(C2Nc3ccccc3C(=O)N2Cc2ccccc2)cc1Cn1nnc2ccccc21` (configuration not stated), the activation was 15.1%.

Regarding `O=C(/C=C/c1cnc2ccccc2n1)NC1CCCCCC1`, the activation is -1.86%.

On to `CC(C)CC(=O)N=C1SC2CS(=O)(=O)CC2N1CCc1ccccc1` (configuration not stated), for which the activation was -2.17%.

For `CN(C)C(CNC(=O)Cc1ccc([N+](=O)[O-])cc1)c1ccccc1` (configuration not stated), the activation is 67.1% (active).

Take `CC(C)(C)c1nnc2sc(SCC(O)=C(C#N)c3nc4ccccc4[nH]3)nn2c1=O`: the activation is -3.45%.

For the molecule `Cc1ccc(C(=O)NCC(c2cccs2)N(C)C)cc1S(=O)(=O)N1CCOCC1` (configuration not stated), the activation was 7.26%.

For the molecule `C[C@H]1CCC(=O)N([C@H](CSc2ccccc2)Cc2ccccc2)CC1`, the activation is 2.5%.

As for `Cc1ccc(OCCCC(=O)Nc2ccc(S(=O)(=O)Nc3cc(C)nc(C)n3)cc2)cc1`, the activation is 0.21%.

On to `COC(=O)C1=NNC2(c3ccc(C)cc3)C(=O)N(c3cccc(C)c3C)C(=O)C12` (configuration not stated), for which the activation was -4.85%.

For the molecule `O=C(Nc1ncccc1O)c1ccc(S(=O)(=O)N2CCCCCC2)cc1`, the activation was -4.61%.

With `CCOc1ccccc1-c1nc(CN2CCC(C(=O)N3CCOCC3)CC2)c(C)o1`, the activation was -0.49%.

Regarding `Clc1ccc(C2[C@H]3CN(CC4CCCCC4)[C@H](c4ccccc4)C34CC2(c2cccnc2)C4)cn1` (some centres not stated), the activation is -1.67%.

Take `O=C(NCc1ccccn1)Nc1ccc(Cl)cc1`: the activation is -2.12%.

As for `Cc1cc(C)c(S(=O)(=O)N2C=CC(C(F)(F)F)=NCC2)c(C)c1`, the activation is 0.24%.

In the case of `Cc1ccc(CN(C(=O)c2sc3ccccc3c2Cl)C2CCS(=O)(=O)C2)cc1` (configuration not stated), the activation was 26.2% (active).

With `COc1cccc(NC(=O)c2ccccc2N(Cc2ccccc2)S(C)(=O)=O)c1`, the activation is -3.67%.

As to `Cc1ccc(NC(=O)c2oc(=O)c3ccccc3c2-c2ccccc2)c(C)c1`, the activation is -0.43%.

As to `CCCCNC(=O)CSc1nc2n[nH]c(C)c2c(=N)n1-c1cccc(Cl)c1C`, the activation is 0.12%.

`Cc1c(NC(=O)C(C)OC(=O)c2c3c(nc4ccccc24)CCC(C)C3)c(=O)n(-c2ccccc2)n1C` (configuration not stated): the activation was -2.46%.

Turning to `COCCN(CCOC)S(=O)(=O)c1ccc(/C(O)=C(\C#N)c2nc3ccccc3[nH]2)cc1`, the activation was -0.63%.

For `CCCC1(C(=O)OC)NC(c2ccco2)C2C(=O)N(C)C(=O)C21` (configuration not stated), the activation was -1.73%.

As for `O=C(CC(=O)N/N=C\c1cccc(Cl)c1Cl)NCc1ccccc1`, the activation is 1.01%.

Consider `Cc1ccc(OCC(=O)Nc2ccc(NC(=O)c3cccs3)cc2)c(C)c1`, for which the activation was 19.7% (active).

In the case of `CCn1c(SCC(=O)Nc2ccc(C)cc2)nc2nc3c(cc2c1=O)CCCC3`, the activation was -0.65%.

In the case of `CC(C)(C)OC(=O)N1CCC(NC(=O)c2[nH]cnc2C(=O)N[C@@H](Cc2ccccc2)C(=O)OCc2ccccc2)CC1`, the activation is 21.9% (active).

Regarding `CC1(C)C(C=C(Cl)Cl)C1C(=O)N(Cc1ccc(Cl)cc1)C1CCS(=O)(=O)C1` (configuration not stated), the activation is 0.69%.

For the molecule `Cc1ccc2cccc(O)c2[n+]1[O-]`, the activation was 4.35%.
